Each structure is given as a SMILES string. Active and inactive are the calls of the source.

Assay [1] has as its system Human papillomavirus type 1a protein E7 (residues 44-93). Put plainly: HPV1a E7 fragment binders on microarrays, primary screen, biochemical, small-molecule microarray, residues 44-93, 635 nm fluorescence (AID 1108).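 Note: E7 fragment applied at 1 µg/mL in TBST for 1 h at 4 C; score combines spot fluorescence with its signal to noise ratio.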 To be noted: small-molecule microarray binding, fluorescence 635 nm; higher = more signal.
The nature of assay [2]: modulators of HCV replicon luciferase signal, primary screen, HCV replication inhibitor project, Huh7 cells, luciferase reporter (AID 1109).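 Note: huh7 hepatoma cells harbouring a luciferase neomycin HCV replicon reporter; luciferase luminescence as measure of HCV replicon replication; test concentration not given here.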 The conditions noted are these: 48 h, higher = more signal.
The target of assay [3] is Left-right determination factor 2 (Homo sapiens) (UniProt O00292). Briefly: LEFTY2 binders on small-molecule microarrays, primary screen, biochemical, small-molecule microarray, 635 nm fluorescence scan (AID 1110). To be noted: LEFTY2 binding, higher = more signal.
Assay [4] addresses Calmodulin-1 (Homo sapiens) (UniProt P0DP23). Briefly: CALM1 binders on microarrays, EGTA buffer, profiling panel, biochemical, small-molecule microarray, Cy5-labelled CALM1 (AID 1111).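 Note: labelled calmodulin applied in Tris saline Tween buffer holding calcium plus EGTA and DTT.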 The conditions noted are these: Cy5-CALM1 binding fluorescence, higher = more signal.
Assay [5] shares this target. Put plainly: calcium-bound CALM1 binders on microarrays, profiling panel, artefact control for SMM control-protein annotation, biochemical, small-molecule microarray, Cy5-labelled CALM1, plus calcium (AID 1112).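 Note: score merges spot fluorescence with signal to noise from triplicate slides.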 The conditions noted are these: Cy5-CALM1 binding fluorescence, higher = more signal.
Assay [6] in a line: small-molecule microarray binders of probe aWnt5a, primary screen, biochemical, biotinylated probe, 635/667 nm fluorescence (AID 1113).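 Note: score merges 667 nm fluorescence intensity with signal-to-noise per printed feature.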 To be noted: higher = more signal.
Assay [7] in a line: small-molecule microarray binders of probe aShh, primary screen, biochemical, biotinylated probe, 635/667 nm fluorescence (AID 1114).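 Note: probe is biotin-labelled aShh protein from a stem cell growth factor screen; measures binding of labelled protein to compounds printed on the slide; score merges feature fluorescence at 667 nm with signal-to-noise.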 The conditions noted are these: higher = more signal.
The nature of assay [8]: small-molecule microarray binders of probe aNog, primary screen, biochemical, biotinylated probe, 635/667 nm fluorescence (AID 1115).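 Note: probe is biotinylated aNog protein used at 0.15 µg/mL for 1 h at 4 C; z-score combines 667 nm fluorescence of each spot with its signal to noise.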 To be noted: higher = more signal.
The target of assay [9] is Torsin-1A-interacting protein 1 (Homo sapiens) (UniProt Q5JTV8). Put plainly: LAP1 binders from COS7 cell lysate, primary screen, small-molecule microarray, 635/667 nm fluorescence (AID 1116). The conditions noted are these: COS7-hLAP1 lysate binding, 635 nm fluorescence, higher = more signal.
The target of assay [10] is Alpha-bungarotoxin (Bungarus multicinctus) (UniProt P60615). Briefly: alpha-bungarotoxin binders on microarray, profiling panel, artefact control for SMM control protein annotation, biochemical, small-molecule microarray, Alexa647 label, 635/667 nm fluorescence (AID 1117). To be noted: alpha-BTX-A647 binding fluorescence, higher = more signal.
Another assay addresses Albumin (Bos taurus) (UniProt P02769). Put plainly: bovine serum albumin binders on microarray, profiling panel, artefact control for SMM control protein annotation, biochemical, small-molecule microarray, Alexa647 label, 635/667 nm fluorescence (AID 1118).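 Note: score merges 667 nm emission intensity and signal-to-noise per printed compound spot.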 To be noted: BSA-A647 binding, fluorescence 635 nm, higher = more signal.
A short description of assay [11]: small-molecule microarray binders of probe aXIP, primary screen, biochemical, NeuroSMM set, 635/667 nm fluorescence (AID 1119).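 Note: probe is the protein aXip251-270 applied at 1 µg/mL to compound-printed slides; binding of probe to printed compounds measured as 667 nm fluorescence plus signal to noise.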 The conditions noted are these: higher = more signal, called active from +8 up or from −8 down.
Assay [12] can be described thus: small-molecule binders of probe aNOTCH3, primary screen, biochemical, small-molecule microarray, 635/667 nm fluorescence (AID 1120).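 Note: probe is a biotin-tagged antibody raised against NOTCH3 rather than NOTCH3 protein; score merges spot fluorescence near 667 nm with spot signal to noise.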 The conditions noted are these: higher = more signal.
Assay [13] can be described thus: small-molecule binders of probe aNOTCH2, primary screen, biochemical, small-molecule microarray, 635/667 nm fluorescence (AID 1121).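 Note: score merges feature fluorescence read at 667 nm with its signal to noise.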 To be noted: higher = more signal.
The target of assay [14] is Carbonic anhydrase 2 (Homo sapiens) (UniProt P00918). Briefly: CAII small-molecule binders, profiling panel, biochemical, small-molecule microarray, Alexa647-labelled CAII (AID 1122). The conditions noted are these: CAII-A647 binding fluorescence, higher = more signal.
Assay [15] in a line: COS7 lysate on small-molecule microarray, probe aHis, 635 nm (AID 1123).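 Note: z-score combines 667nm fluorescence intensity with signal-to-noise per printed compound spot.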 To be noted: COS7 cell lysate, fluorescence, higher = more signal.
The nature of assay [16]: compound binding in COS7 lysate, probe aLAP1, primary screen, cell lysate, small-molecule microarray (AID 1124).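 Note: lysate comes from COS7 cells expressing LAP1 and is applied at 0.3 µg/mL; score merges spot fluorescence near 667 nm with signal-to-noise over triplicate slides.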 The conditions noted are these: probe aLAP1, fluorescence, higher = more signal.
For a further assay, the system named is Sam68 (KHDRBS1). Put plainly: Sam68 small-molecule binders, primary screen, biochemical, small-molecule microarray, 635 nm fluorescence (AID 1125).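 Note: score merges 667 nm channel intensity with signal to noise over triplicate slides.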 To be noted: small-molecule microarray binding, higher = more signal.
Assay [17] relates to Chordin-like protein 2 (CHRDL2). Briefly: CHRDL2 small-molecule binders, primary screen, biochemical, small-molecule microarray, 635 nm fluorescence (AID 1126).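 Note: printed compound slides probed with Chrdl2 protein at 4 µg/mL for 1 h at 4 C; score merges 667 nm emission intensity with signal to noise over three replicate slides.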 The conditions noted are these: small-molecule microarray binding, fluorescence 635 nm; higher = more signal.
In assay [18] the target is Concanavalin-A (Canavalia ensiformis) (UniProt P02866). Put plainly: ConA small-molecule binders, primary screen, artefact control for SMM control protein annotation, biochemical, small-molecule microarray, Alexa647 label, 635 nm (AID 1127).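 Note: z combines 667 nm emission intensity with signal-to-noise across three replicate slides.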 To be noted: ConA-A647 binding fluorescence, higher = more signal.
Sequence of Concanavalin-A (Canavalia ensiformis) (P02866 whole entry, looked up): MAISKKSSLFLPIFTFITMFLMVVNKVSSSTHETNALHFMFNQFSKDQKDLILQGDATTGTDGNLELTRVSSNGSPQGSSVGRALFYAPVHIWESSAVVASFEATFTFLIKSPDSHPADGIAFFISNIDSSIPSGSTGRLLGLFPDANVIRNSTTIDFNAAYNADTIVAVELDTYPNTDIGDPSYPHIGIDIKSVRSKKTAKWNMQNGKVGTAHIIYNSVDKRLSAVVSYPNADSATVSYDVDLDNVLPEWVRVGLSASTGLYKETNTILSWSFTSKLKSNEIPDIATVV

Sequence of Left-right determination factor 2 (Homo sapiens) (O00292 whole entry, looked up): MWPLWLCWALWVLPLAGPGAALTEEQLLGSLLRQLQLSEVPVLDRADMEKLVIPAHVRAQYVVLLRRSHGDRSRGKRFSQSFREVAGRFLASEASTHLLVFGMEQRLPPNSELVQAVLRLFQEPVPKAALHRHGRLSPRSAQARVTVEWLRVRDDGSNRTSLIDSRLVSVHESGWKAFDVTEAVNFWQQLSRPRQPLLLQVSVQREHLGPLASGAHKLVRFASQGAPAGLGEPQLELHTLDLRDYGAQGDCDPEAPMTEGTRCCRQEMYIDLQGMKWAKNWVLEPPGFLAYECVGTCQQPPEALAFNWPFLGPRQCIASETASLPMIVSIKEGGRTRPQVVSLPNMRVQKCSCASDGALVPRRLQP
Sequence of Alpha-bungarotoxin (Bungarus multicinctus) (P60615 whole entry, looked up): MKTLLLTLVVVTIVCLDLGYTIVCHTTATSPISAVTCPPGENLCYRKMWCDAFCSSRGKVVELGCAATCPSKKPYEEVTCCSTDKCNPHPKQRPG
Sequence of Albumin (Bos taurus) (P02769 whole entry, looked up): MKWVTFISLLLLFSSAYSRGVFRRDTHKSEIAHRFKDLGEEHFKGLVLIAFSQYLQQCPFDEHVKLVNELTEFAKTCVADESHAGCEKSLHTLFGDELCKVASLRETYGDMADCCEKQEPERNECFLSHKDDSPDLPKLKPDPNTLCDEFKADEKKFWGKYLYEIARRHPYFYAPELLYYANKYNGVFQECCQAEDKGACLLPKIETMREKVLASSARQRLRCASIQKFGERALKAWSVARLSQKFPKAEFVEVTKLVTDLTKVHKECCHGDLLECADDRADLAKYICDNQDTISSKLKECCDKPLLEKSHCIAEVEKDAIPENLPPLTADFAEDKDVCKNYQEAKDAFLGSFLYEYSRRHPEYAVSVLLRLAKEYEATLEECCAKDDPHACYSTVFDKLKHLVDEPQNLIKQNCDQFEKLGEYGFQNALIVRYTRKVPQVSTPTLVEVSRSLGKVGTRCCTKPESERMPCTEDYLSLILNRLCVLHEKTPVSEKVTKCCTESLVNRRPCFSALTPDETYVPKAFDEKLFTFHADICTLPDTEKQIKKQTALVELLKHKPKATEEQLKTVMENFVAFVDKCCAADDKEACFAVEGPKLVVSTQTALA
Sequence of Torsin-1A-interacting protein 1 (Homo sapiens) (Q5JTV8 whole entry, looked up): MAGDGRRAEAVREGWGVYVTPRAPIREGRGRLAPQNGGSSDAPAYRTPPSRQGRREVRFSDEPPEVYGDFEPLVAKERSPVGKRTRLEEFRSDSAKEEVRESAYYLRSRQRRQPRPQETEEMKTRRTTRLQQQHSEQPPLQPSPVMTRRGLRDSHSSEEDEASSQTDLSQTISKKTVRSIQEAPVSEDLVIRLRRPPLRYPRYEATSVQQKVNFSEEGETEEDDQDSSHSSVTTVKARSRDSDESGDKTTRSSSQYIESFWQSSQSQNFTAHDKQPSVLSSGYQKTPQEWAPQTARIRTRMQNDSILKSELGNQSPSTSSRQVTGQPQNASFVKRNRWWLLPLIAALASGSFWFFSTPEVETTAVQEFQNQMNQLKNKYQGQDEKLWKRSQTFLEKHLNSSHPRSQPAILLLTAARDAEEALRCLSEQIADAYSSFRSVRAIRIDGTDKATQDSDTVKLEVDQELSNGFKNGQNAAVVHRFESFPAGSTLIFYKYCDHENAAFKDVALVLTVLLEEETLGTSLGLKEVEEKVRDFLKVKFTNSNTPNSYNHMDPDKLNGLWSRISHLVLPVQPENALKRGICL

Regarding `CC(C)N1C(=O)c2ccccc2[C@](C)(C(=O)O)[C@@H]1c1ccc(CO)cc1`, the composite z-score in assay [1] was -0.113; in assay [3], -1.23; in [4], -0.198; in assay [5], 0.531; in assay [6], -0.143; in [7], 0.133. The composite z-score was 0.338 in [8]; 0.274 in assay [9]; 0.468 in [10]; 0.401 in the assay with Albumin (Bos taurus); -0.103 in assay [12]; 0.16 in assay [13]. Besides, the composite z-score in assay [14] was 0.326; in assay [15] it was 0.119; in [16], 0.755; with Sam68 (KHDRBS1), -0.769; in assay [17], -1.49; in assay [18], -0.0545. In assay [2], the z-score is -0.169. The composite Z-score in assay [11] is -0.158 (inactive).
For the molecule `CCOC(=O)C[C@H]1[C@H](OC(=O)c2ccccc2-c2ccccc2)[C@@H](NC(=O)c2ccccc2)c2cc(OCCCO)ccc2N1C(=O)Cc1ccc(OC)cc1`, the composite z-score was -0.12 in assay [1]; -0.0713 in assay [3]; -0.026 in assay [4]; -0.641 in assay [5]; -0.107 in assay [6]; -0.289 in assay [7]. The composite z-score in assay [8] was -0.0877; in assay [9], 0.593; in assay [10], 0.66; in the assay with Albumin (Bos taurus), -0.261; in [12], -0.0055; in assay [13] it was 0.669. In addition, the composite z-score in assay [14] is -0.0956; in assay [15], 0.428; in [16], 0.368; with Sam68 (KHDRBS1), -0.0802; in [17], 0.0666; in assay [18], 0.588. The molecule further showed a z-score in [2] of -1.31. Besides, in assay [11], the composite Z-score was -0.0282 (inactive).
Take `CO[C@H]1O[C@H](CO)[C@@H](OC(=O)Nc2ccc(C(F)(F)F)cc2)[C@H](OC(=O)Nc2ccccc2)[C@H]1OC(=O)Nc1ccccc1`: the composite z-score in assay [1] came out at 0.69; in assay [3] it was 0.513; in assay [4] it was 1.99; in assay [5], 0.168; in assay [6], 0.133; in assay [7], 0.342. The composite z-score came out at 1.18 in assay [8]; 0.825 in assay [9]; 2.69 in [10]; 0.868 with Albumin (Bos taurus); 0.248 in [12]; 0.0083 in [13]. In addition, the composite z-score was 0.565 in [14]; 2.68 in assay [15]; 0.494 in [16]; 1.3 in the assay with Sam68 (KHDRBS1); -0.42 in [17]; 1.21 in assay [18]. In assay [2], this molecule showed a z-score of -3.84. The composite Z-score in [11] is -0.465 (inactive).
For the molecule `CCCC[C@H]1OB(O)C[C@H]2C1=C(COc1ccccc1)Cn1c(=O)n(-c3ccccc3)c(=O)n12`, the composite z-score in assay [1] is 1.03; in assay [3], 0.375; in assay [4], 0.292; in assay [5], -0.0404; in [6], -0.186; in assay [7], -0.16. The composite z-score in [8] was -0.555; in [9], 0.654; in assay [10], -0.334; in the assay with Albumin (Bos taurus), 0.196; in assay [12] it was 0.0705; in assay [13], -0.114. Besides, the composite z-score in assay [14] was found to be 0.247; in assay [15], 1.1; in assay [16] it was 0.0367; with Sam68 (KHDRBS1), 1.14; in [17], 0.357; in assay [18] it was 0.501. In assay [2], this molecule displayed a z-score of -0.917. Besides, in assay [11], the composite Z-score is 0.131 (inactive).
`O=C1OCCC=C[C@H]2OC34C=CCN(Cn5nnc6ccccc65)C(=O)[C@H]3N(CCCCCO)C(=O)[C@@H]4C12` (stereo not given in full): the composite z-score in [1] was -0.473; in assay [3], -0.511; in [4] it was -0.212; in [5], 0.106; in [6] it was -0.101; in assay [7], -0.0769. Further, the composite z-score in assay [8] is 0.0599; in assay [9], -1.1; in assay [10], -1.09; with Albumin (Bos taurus), 0.428; in [12] it was -0.193; in assay [13], -0.114. Moreover, the composite z-score was 0.87 in assay [14]; 0.121 in assay [15]; 0.686 in assay [16]; -0.464 in the assay on Sam68 (KHDRBS1); -0.579 in assay [17]; -1.55 in assay [18]. The molecule also came in with a z-score in assay [2] of 0.204. Moreover, the composite Z-score in [11] is 0.266 (inactive).
With `COCCOC(=O)N1C(=O)[C@@]2(c3cc(C#CC4(O)CCCCCC4)ccc31)[C@H](C(=O)NC[C@H](O)c1ccccc1)[C@H]1C(=O)O[C@H](c3ccccc3)[C@H](c3ccccc3)N1[C@@H]2c1ccc(OCCO)cc1`, the composite z-score is 1.38 in [1]; 0.358 in [3]; 0.7 in [4]; 0.383 in assay [5]; -0.282 in assay [6]; -0.638 in assay [7]. For the same molecule, the composite z-score was 0.14 in assay [8]; 0.394 in assay [9]; 0.598 in assay [10]; 0.067 in the assay with Albumin (Bos taurus); -0.0328 in assay [12]; -0.0995 in assay [13]. In addition, the composite z-score amounted to 0.495 in assay [14]; 1.23 in assay [15]; 0.217 in assay [16]; 1.3 with Sam68 (KHDRBS1); 0.223 in assay [17]; 1.13 in assay [18]. Besides, the z-score in assay [2] is -1.73. Moreover, the composite Z-score in assay [11] is 0.244 (inactive).

(Values after PubChem BioAssay.)
